ELG1 repair inh = qHTS screen for small molecules that inhibit ELG1-dependent DNA repair in human embryonic kidney (HEK293T) cells expressing luciferase-tagged ELG1 | HEK293T ELG1-luciferase reporter, luminescence, 16 h; DNA damage induced by 5-fluorouridine | Potency, µM (series often up to 46.1 µM), inactives show at the top dose activity change, negative = inhibition, usual class: inhibitors | 330,000 compounds, 2.3% hits | AID 504467, 2011; further: potency means the concentration at half of the fitted maximal effect; nearly all actives have a fitted effect of over 55% in size
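DMSO vehicle served as the neutral condition. Each well held 2,000 cells given 5-fluorouridine plus compound; after 16 hr at 37 °C/5% CO2, ONE-Glo was added and luciferase measured 30 min later.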
TDP1 inh = qHTS Assay for Inhibitors of Tyrosyl-DNA Phosphodiesterase (TDP1); recombinant TDP1, AlphaScreen DNA substrate cleavage; 350,000 compounds, 0.28% hits; AID 485290, 2010; Potency, µM (top dose mostly 130 µM), for the others: top-dose activity change, negative = inhibition, most hits filed as inhibitors; Tyrosyl-DNA phosphodiesterase 1 (Homo sapiens), Q9NUW8; further: potency means the concentration at half of the fitted maximal effect; nearly all actives have a fitted effect of over 40% in size
Target sequence (Q9NUW8 whole entry, looked up): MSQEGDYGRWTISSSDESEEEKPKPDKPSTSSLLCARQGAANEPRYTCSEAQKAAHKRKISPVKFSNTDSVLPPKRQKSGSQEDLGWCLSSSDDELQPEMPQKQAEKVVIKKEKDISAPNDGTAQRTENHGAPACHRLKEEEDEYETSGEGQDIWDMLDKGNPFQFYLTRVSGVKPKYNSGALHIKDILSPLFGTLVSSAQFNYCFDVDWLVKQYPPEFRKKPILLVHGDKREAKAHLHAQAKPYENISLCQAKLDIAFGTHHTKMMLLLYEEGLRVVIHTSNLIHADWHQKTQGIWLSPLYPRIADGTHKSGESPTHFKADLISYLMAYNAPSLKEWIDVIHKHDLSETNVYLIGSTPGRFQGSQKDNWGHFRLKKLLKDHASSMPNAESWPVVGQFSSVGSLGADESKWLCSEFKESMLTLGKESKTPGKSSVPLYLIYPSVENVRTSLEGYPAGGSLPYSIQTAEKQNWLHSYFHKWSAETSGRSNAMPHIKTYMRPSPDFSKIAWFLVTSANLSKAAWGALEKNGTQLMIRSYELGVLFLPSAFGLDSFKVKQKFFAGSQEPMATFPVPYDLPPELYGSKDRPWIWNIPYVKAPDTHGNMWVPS
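Here, a 5' biotin and 3' phosphotyrosine-FITC DNA oligonucleotide reports Tdp1 activity: intact substrate bridges AlphaScreen beads, while cleavage leaves a 3' phosphate and drops signal. All incubations at room temperature.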
IL1B secr inh = qHTS for Inhibitors of Inflammasome Signaling: IL-1-beta AlphaLISA Primary Screen. activity change, % at 57.5 µM. 360,000 compounds, 4.7% hits. THP-1 LPS/ATP IL-1B secretion, AlphaLISA, 16 h; stronger effect = lower value; in the data active means activity change below about -50%; inconclusive means mostly about -30% to -49%
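THP-1 cells pretreated 1 hr with compounds (up to 57.5 uM final), then stimulated with LPS (250 ng/mL final) plus ATP (1.25 mM final); secreted IL-1B measured by AlphaLISA after 16 hr, decreased signal indicating inhibition.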
DT40 TDP1 CPT = qHTS for Inhibitors of human tyrosyl-DNA phosphodiesterase 1 (TDP1): qHTS in cells in presence of CPT; AID 686979, 2013; 420,000 compounds, 12% hits; Potency, µM (top dose mostly 46.2 µM), inactives show at the highest dose activity change, negative = growth inhibition, most hits filed as inhibitors; chicken DT40 Tdp1-/-;hTDP1 cells + 20 nM CPT, ATP luminescence, 48 h; further: potency means the concentration at half of the fitted maximal effect; nearly all actives have a fitted effect of over 55% in size
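Chicken DT40 Tdp1-/- cells stably complemented with human TDP1 were seeded at 400 cells/well in medium containing 20 nM camptothecin, exposed to pin-transferred compounds, and grown at 37 °C for at least 48 hr. Viability was read as ATP luminescence.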
DT40 TDP1 no CPT = qHTS for Inhibitors of human tyrosyl-DNA phosphodiesterase 1 (TDP1): qHTS in cells in absence of CPT. DT40 Tdp1-/- hTDP1 cells, no CPT, ATP luminescence, 48 h. Potency, µM (doses to about 46.2 µM), for the others: top-dose activity change, negative = growth inhibition, usual class: inhibitors. 420,000 compounds, 15% hits. AID 686978, 2013; further: potency means the concentration at half of the fitted maximal effect; nearly all actives have a fitted effect of over 55% in size
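Growth of hTDP1-complemented DT40 Tdp1-knockout cells is measured by ATP luminescence after at least 48 hr compound exposure at 37 °C, with DMSO substituting for the 20 nM CPT used in the parallel screen.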
Giardia killer = Small Molecules that selectively kill Giardia lamblia: qHTS | Giardia lamblia trophozoite viability | activity change, % at 7.66 µM, hits read low | 340,000 compounds, 0.15% hits | AID 540267, 2011; in the data active means activity change below about -80%; inconclusive means between about -30% and that limit;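 further: parasites exposed to compound for two days anaerobically before the ATP read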
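Trophozoite viability was measured as ATP-dependent luminescence, read 15-30 min after reagent addition. Before that, parasites at 100 cells/well were exposed to compounds for 48 h, anaerobically, at 37 deg C.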
Starred values were filed as active, the others as inactive; i = inactive; ? = inconclusive; . = no result given. The list is not random: actives were taken first. Their share in the collection is about 19%. Unless noted, the call rests on the fitted dose curve; in most records, active means well fitted curve in the direction sought with a large enough effect; inconclusive means small, poorly fitted or top-dose-only effect, or another doubt; inactive means no such curve, though single readings can be large; an effect the other way counts as inactive or inconclusive. On the % scale 0 is the no-effect control and ±100 the full control effect.

SMILES	ELG1 repair inh	TDP1 inh	IL1B secr inh	DT40 TDP1 CPT	DT40 TDP1 no CPT	Giardia killer
COCCN=c1scc(-c2cc(OC)c(OC)c(OC)c2)n1/N=C/c1c(C)[nH]c2ccccc12	7.31µM*	7.9%	?	?	18.4µM*	5.0
Nc1ccccc1Nc1cccc(C(F)(F)F)c1	?	6.0%	-156.9*	8.6%	?	15.3
COC(=O)c1ccc(NC(=O)c2cccc(N3C(=O)C4C5C=CC(C6CC56)C4C3=O)c2)cc1 (stereo not given)	?	-7.2%	i	8.2µM*	7.31µM*	-11.9
COCc1cc(C)n(CC(=O)Nc2cccc(C(C)=O)c2)c(=O)c1C#N	.	-3.2%	.	.	.	.
COc1cc2c(cc1OC)CN(C(=O)CN1CCN(S(=O)(=O)c3ccc(C)c(C)c3)CC1)CC2	-25.5%	4.0%	-14.3	23.1µM*	13µM*	-0.5
CCCc1c(C(=O)OCC)nnc2c(-c3ccccc3)c(C)nn12	.	1.9%	.	?	-24.1%	.
Cc1cc(OCC(=O)NC2CCN(Cc3ccccc3)CC2)c2c(C)cc(=O)oc2c1	11.5%	4.4%	-13.6	?	?	7.6
COc1ccc(OC)c(CNC(=O)c2cc(=O)[nH]c3ccc(S(=O)(=O)N4CCCCC4C)cc23)c1 (stereo not given)	.	2.6%	.	?	16.4µM*	.
Cc1ccsc1C(=O)NCC(c1cccs1)N1CCOCC1 (stereo not given)	.	.	35.5	?	?	.
C[C@H](CO)N1C[C@H](C)[C@@H](CN(C)Cc2ccc(Cl)c(Cl)c2)Oc2c(NS(=O)(=O)c3ccc(F)cc3)cccc2C1=O	?	3.0%	-82.2*	?	23.1µM*	8.7
C[C@@H]1CN(Cc2nnnn2CC(=O)NCCCn2cccn2)C[C@H](C)O1	.	.	4.1	-2.2%	-3.1%	.
COc1cc(-c2noc(-c3ccc(NC4CCCCC4)c([N+](=O)[O-])c3)n2)cc(OC)c1OC	.	11.4%	.	-28.8%	-25.6%	.
COCCNC(=O)c1ccc(C2SCC(=O)N2CCc2ccccc2)cc1 (stereo not given)	17.6%	.	47.8	-23.1%	-1.6%	0.2
COc1ccc(/C=C2\SC(N)=NC2=O)cc1	-11.3%	0.6%	-6.3	?	?	5.1
COc1ccc(/C=N/NC(=O)c2ccccc2Cl)cc1CSc1nc2ccccc2s1	-0.6%	3.9%	49.9	5.8µM*	4.61µM*	11.6
COc1ccc(C2NS(=O)(=O)N=C2N)cc1 (stereo not given)	5.2%	1.2%	-0.2	?	23.1µM*	-2.4
CCc1cc(C(=O)NCC2Cc3cccc(-c4ccc(C(=O)OC)cn4)c3O2)no1 (stereo not given)	.	.	.	5.2%	-5.5%	.
C[C@@H]1CN([C@@H](C)CO)C(=O)c2cc(NC(=O)C3CC3)ccc2O[C@@H]1CN(C)Cc1ccc(Cl)c(Cl)c1	?	3.5%	?	20.6µM*	23.1µM*	-10.1
Cc1cc(C)c(NC(=O)Cn2c(=O)n(CCC(=O)NCc3ccc4c(c3)OCO4)c(=O)c3ccccc32)c(C)c1	.	4.5%	.	-12.1%	-19.7%	.
O=C(CCCc1c[nH]c2ccccc12)Nc1ccc2ccccc2c1	29.2%	3.2%	-85.2*	-0.1%	-22.1%	-0.5
COCCSc1ccccc1C(=O)Nc1ccc([N+](=O)[O-])cc1OC	?	4.9%	-2.2	?	23.1µM*	21.7
